# 14-3-3 PPI: modulators of 14-3-3 gamma protein binding, primary screen, biochemical, fluorescence polarization; FP, 14-3-3gamma / TMR-pS259-Raf peptide binding; 0.19% of 160,000 active; inhibition, % at 40 µM; 14-3-3 protein gamma (Homo sapiens), P61981; AID 422, 2006; in the data active = inhibition above about 30%;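 also: 0% = protein plus tracer without compound and 100% = blank with tracer alone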
# Target sequence (P61981 whole entry, looked up): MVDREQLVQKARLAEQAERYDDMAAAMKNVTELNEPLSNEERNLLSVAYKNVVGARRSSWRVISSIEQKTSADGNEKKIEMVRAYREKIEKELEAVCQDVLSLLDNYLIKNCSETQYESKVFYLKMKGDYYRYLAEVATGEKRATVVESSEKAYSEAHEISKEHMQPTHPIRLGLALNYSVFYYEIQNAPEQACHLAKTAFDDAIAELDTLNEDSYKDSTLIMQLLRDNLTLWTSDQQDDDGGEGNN
# * marks the source's active call; other numbers are inactive results. The entries come from a sample that favours hits as a whole.
SMILES,14-3-3 PPI
Cc1ccc2nc(-c3ccc(NC(=O)c4ccc(F)cc4)cc3)sc2c1,11.1
COc1ccc(N=Cc2cc(Cl)cc([N+](=O)[O-])c2O)cc1Cl,-20.4
CN(C)c1ccc(N=Cc2nc(-c3ccccc3)oc2O)cc1,111.9*
Cc1ccc(Cn2c(=O)n(CCC(=O)NCc3ccco3)c(=O)c3sccc32)cc1,-5.7
CN(C)c1ccc(-c2nc3cc(N=Cc4cc(Cl)ccc4O)ccc3o2)cc1,-36.5
O=[N+]([O-])c1cccc(NCc2cccs2)c1,0.4
C=CCC1C=CCC(CC=C)N1C(=O)C(F)(F)F (centres undefined),0.7
COc1ccccc1C1/C(=C(\O)c2ccc(Cl)cc2)C(=O)C(=O)N1CCCn1ccnc1 (centres undefined),6.1
Cc1cc(C)c(NC(=O)CN2CCN(c3nc4ccc([N+](=O)[O-])cc4s3)CC2)c(C)c1,-8.4
Cc1ccc([N+](=O)[O-])cc1NC(=O)C1(C)CC2c3ccccc3C1c1ccccc12 (centres undefined),-0.3
Cc1ccc(-c2nc(CCl)c(C)o2)cc1,4.4
Oc1ccccc1-c1nc2ccc3ccccc3c2c2c1CCC2,-13.2
CCCCC(C(=O)Nc1ccccc1C)N1C(=O)C2C3c4ccccc4C(c4ccccc43)C2C1=O (centres undefined),1.5
CCCSc1nnc2c(n1)OC(c1cccc(OCC)c1OC)Nc1ccccc1-2 (centres undefined),-72.0
COc1ccc(-c2n[nH]c3c2C(c2ccc(OC)cc2)N(c2ccc(Br)cc2)C3=O)cc1 (centres undefined),0.3
NS(=O)(=O)c1ccc(NC(=O)Nc2cccc(Cl)c2)cc1,-1.3
CCOC(=O)CNC(=O)Cn1cnc2sc(C)c(S(=O)(=O)N3CC(C)CC(C)C3)c2c1=O (centres undefined),-5.8
COc1ccc(-n2c(-c3ccc([N+](=O)[O-])cc3)nc(=S)c3c2CCCC3)cc1,-3.6
Cc1ccc(Sc2ccc(C(=O)N3CCN(c4cc(Cl)ccc4C)CC3)cc2N)cc1,-6.7
Cc1ccc(Nc2ccc3c4c(cc(=O)n3C)-c3ccccc3C(=O)c24)cc1,-160.3
Cc1ccccc1-c1nc2cc(N=Cc3cc(Cl)cc([N+](=O)[O-])c3O)ccc2o1,-5.5
COc1ccccc1-n1nnnc1SCc1cc2c(cc1Br)OCO2,50.4*
C=CCSc1nnc2c(n1)OC(c1cccc(C)n1)Nc1ccccc1-2 (centres undefined),-7.6
CSc1nnc2c(n1)OC(c1ccc(N(C)C)cc1)Nc1ccccc1-2 (centres undefined),-1.9
COc1nonc1NC(=O)C(C(F)(F)F)C(F)(F)F,-7.0
SMILES,14-3-3 PPI
Cc1ccc(-c2nc3cc(N=Cc4cc(Cl)ccc4O)ccc3o2)cc1,-6.8
COc1ccc(NC(=O)C2(C)CC3c4ccccc4C2c2ccccc23)cc1 (centres undefined),55.3*
Cc1ccc(-n2nc3cc(C)c(NC(=O)COc4ccc(Cl)cc4C)cc3n2)cc1,-2.3
Cc1ccc2cc3cc(C(=O)N4CCN(C5CCCCC5)CC4)oc3nc2c1,16.7
Cc1ccc(-c2nc3cc(N=Cc4cccc([N+](=O)[O-])c4O)ccc3o2)cc1C,-59.8
Cc1c(NC(=O)c2ccccc2)cc(S(=O)(=O)c2ccc(Cl)cc2)c(O)c1C,-12.2
Cc1ccc2cc3cc(C(=O)NC4CCCC4)oc3nc2c1,12.6
O=C(C1CCN(S(=O)(=O)c2cccnc2)CC1)N1CCN(Cc2ccccc2)CC1,-1.0
O=C1C=C(C(F)(F)F)c2ccc(NC3CCCCC3)c3cccc1c23,130.7*
COC(=O)c1c(Cl)nc(Cl)c([N+](=O)[O-])c1Cl,56.0*
Cn1c(=O)cc2c3c(c(N4CCOCC4)ccc31)C(=O)c1ccccc1-2,32.6*
CCOC(=O)c1ccc(N=c2oc3c(C)ncc(CO)c3cc2C(N)=O)cc1,-5.8
CSc1nc2c(sc3ccc([N+](=O)[O-])cc32)c(=O)n1Cc1ccco1,0.0
CC(C)N=c1cc2n(-c3ccc(Cl)cc3)c3ccccc3nc-2cc1Nc1ccc(Cl)cc1,97.4*
CCN(CC)C(=O)CN(Cc1ccc(Br)cc1)S(=O)(=O)c1ccccc1,-12.2
Nc1nonc1-c1noc(C23CC4CC(CC(C4)C2)C3)n1,9.1
CC(=O)N1C2C=CC(C2)C1(C(F)(F)F)C(F)(F)F (centres undefined),17.3
Cc1cc(Oc2coc3cc(OC(C)C(=O)OCC(C)C)ccc3c2=O)cc(C)c1Cl (centres undefined),-148.7
O=[N+]([O-])c1cc(Cc2ccccc2Cl)cc(C=Nc2ccc(N3CCOCC3)cc2)c1O,-81.0
C=CCSc1nnc2c(n1)OC(c1ccc(C(=O)OC)cc1)Nc1ccccc1-2 (centres undefined),-50.9
Clc1ccc(CSc2nnc3c(n2)OC(c2ccncc2)Nc2ccccc2-3)cc1 (centres undefined),-47.4
C=CCC1C=CCC(CC=C)N1CCO (centres undefined),105.5*
CCN(CC)c1nc(Nc2ccccc2)nc(OC(C(F)(F)F)C(F)(F)F)n1,-7.0
Cc1ccc2cc3cc(C(=O)N4CCC(C)CC4)oc3nc2c1,-5.8
O=C(N1CCN=C1SCc1ccccc1Cl)C12CC3CC(CC(C3)C1)C2,1.6
SMILES,14-3-3 PPI
COc1ccc(-n2c(SCC(=O)NCc3cccc(Cl)c3)nc3[nH]ncc3c2=O)cc1,-5.5
C=CCSc1nnc2c(n1)OC(c1ccc(N(C)C)cc1)Nc1ccccc1-2 (centres undefined),38.0*
C=CCNc1ccc2c3c(cccc13)C(=O)N(c1ccccc1)C2=O,158.1*
COc1ccccc1N1CCN(C(=O)c2cnc(Nc3ccc(F)cc3)c3ccccc23)CC1,-4.4
O=C(Nc1cc(C(=O)Nc2ccc(S(=O)(=O)O)cc2S(=O)(=O)O)cc(C(=O)Nc2ccc(S(=O)(=O)O)cc2S(=O)(=O)O)c1)Nc1cc(C(=O)Nc2ccc(S(=O)(=O)O)cc2S(=O)(=O)O)cc(C(=O)Nc2ccc(S(=O)(=O)O)cc2S(=O)(=O)O)c1,31.8*
Cc1cc(Br)c(O)c(C=Nc2ccc(N3CCOCC3)cc2)c1,-83.2
COc1ccc(Cn2c(SCC(=O)NC3CCCCC3)nc3ccc(N4CCOCC4)cc3c2=O)cc1,-4.0
Cc1cccc(N(CC(=O)NC2CC3CCC2C3)S(=O)(=O)c2ccccc2)c1C (centres undefined),1.1
CCCCCSc1nnc2c(n1)OC(c1cccc(C)n1)Nc1ccccc1-2 (centres undefined),36.4*
CCc1ccc(Nc2cc(C(=O)O)c3ccccc3n2)cc1,-2.8
O=c1[nH]c2c(s1)C1c3c(ccc4ccccc34)OCC1CS2 (centres undefined),3.1
O=C(CN1C(=O)c2ccc([N+](=O)[O-])cc2C1=O)Nc1ccc(Br)cc1C(=O)O,-1.8
O=C(O)c1ccc(-c2nc3cc(Cl)c([N+](=O)[O-])cc3s2)cc1,6.8
CCN(CC)c1ccc2cc(C(=O)c3cc4ccc(N(CC)CC)cc4oc3=O)c(=O)oc2c1,77.2*
C=CCSc1nnc2c(n1)OC(c1ccc([N+](=O)[O-])cc1)Nc1ccccc1-2 (centres undefined),-40.6
CC1CC(=O)C(CC(=O)O)C1C[N+](=O)[O-] (centres undefined),30.3*
COc1ccc2oc(=O)c(C(=O)NCc3ccccc3)cc2c1,-4.5
O=C1C(=O)N(CCCn2ccnc2)C(c2ccncc2)/C1=C(\O)c1ccc(F)cc1 (centres undefined),-0.1
Cc1ccc(C2=NN(S(C)(=O)=O)C(c3cc4ccccc4nc3Cl)C2)cc1 (centres undefined),-36.0
Cc1ccc(CSc2nnc3c(n2)OC(c2ccccn2)Nc2ccccc2-3)cc1 (centres undefined),-5.9

# Screening results as filed in PubChem BioAssay.
